# WRN inhibitor: blocks human WRN helicase | Q14191 | WRN helicase unwinding, fluorescent forked duplex, kinetic | Potency, µM (top dose mostly 114 µM), for inactives: top-dose activity change, negative = inhibition, actives largely listed as inhibitors | 360,000 tested, 0.46% active; further: nearly all actives have a fitted effect of over 55% in size
#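 Fluorescence dequenching readout, ex 525 nm/em 598 nm, kinetic mode: forked duplex DNA (100 nM final) with adjacent fluorophore and quencher unwound by WRN (20 nM final) with 2 mM ATP. Compound preincubation 15 min, room temperature.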
# RECQ1 helicase: blocks DNA unwinding by human RECQ1. RECQ1 DNA unwinding, red fluorescence kinetic read. Potency, µM (titrated, usually from 57.3 µM), for inactives: top-dose activity, negative = inhibition, hits mostly inhibitors. P46063. 240,000 tested, 0.54% active;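 further: plate controls were vehicle for no effect and no enzyme for full effect; nearly all actives have a fitted effect of over 30% in size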
# Target sequence (P46063 whole entry, looked up): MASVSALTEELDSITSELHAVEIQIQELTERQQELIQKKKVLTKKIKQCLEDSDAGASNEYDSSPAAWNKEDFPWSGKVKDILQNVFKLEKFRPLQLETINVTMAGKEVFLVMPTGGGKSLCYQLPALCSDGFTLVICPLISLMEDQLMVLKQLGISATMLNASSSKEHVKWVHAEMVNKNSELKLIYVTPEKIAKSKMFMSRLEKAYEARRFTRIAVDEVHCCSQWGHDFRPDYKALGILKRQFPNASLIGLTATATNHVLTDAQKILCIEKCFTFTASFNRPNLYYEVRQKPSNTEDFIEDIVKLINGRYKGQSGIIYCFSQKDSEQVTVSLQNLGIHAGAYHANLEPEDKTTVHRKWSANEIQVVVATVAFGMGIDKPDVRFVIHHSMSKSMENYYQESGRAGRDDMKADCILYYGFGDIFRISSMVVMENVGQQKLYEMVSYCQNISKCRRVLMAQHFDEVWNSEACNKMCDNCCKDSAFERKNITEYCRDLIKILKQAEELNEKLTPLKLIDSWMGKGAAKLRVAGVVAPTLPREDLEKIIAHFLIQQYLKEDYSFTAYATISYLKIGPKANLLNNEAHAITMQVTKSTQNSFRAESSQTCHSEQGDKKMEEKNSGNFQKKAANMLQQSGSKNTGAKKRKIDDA
#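 RECQ1T1 50 nM; forked duplex (20 bp + 30-nt ss tails) 200 nM, ATP 2 mM final; pH 8.0, 2 mM MgCl2, 2.5 ug/ml poly(dI-dC); 15 min compound preincubation; discontinuous kinetic read over 2 h at RT.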
# BLM helicase inh: Bloom syndrome helicase (human) inhibition; 350,000 tested, 0.2% active; P54132; Potency, µM (titrated, usually from 56.1 µM), without a hit: top-dose activity change, negative = inhibition, hits mostly inhibitors; AID 2528; recombinant BLM DNA unwinding, fluorescence dequenching;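 further: plate controls were vehicle for no effect and no enzyme for full effect; nearly all actives have a fitted effect of over 35% in size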
# L3MBTL1 inh: L3MBTL1 (human) inhibition; AlphaScreen L3MBTL1–H3K9me1 peptide binding; Potency, µM (series often up to 57.1 µM), for inactives: at the highest dose activity, negative = inhibition, usual class: inhibitors; 230,000 tested, 0.66% active; AID 485360; further: nearly all actives have a fitted effect of over 60% in size
#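 Read-out is AlphaScreen signal from streptavidin donor and nickel chelate acceptor beads (10 ug/mL final each) bridging L3MBTL1 (50 nM) and biotinylated K9-monomethylated H3(1-15) peptide (75 nM), after 30 min compound exposure at room temperature.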
# APEX1 inh: inhibitors of human APE1 endonuclease | P27695 | recombinant APE1, TAMRA/BHQ-2 abasic DNA cleavage fluorescence | 350,000 tested, 0.35% active | Potency, µM (doses to about 65.8 µM), for inactives: at the highest dose activity change, negative = inhibition, most hits filed as inhibitors;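 further: plate controls were vehicle for no effect and reference inhibitor for full effect; nearly all actives have a fitted effect of over 55% in size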
#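 Substrate: short duplex with […] THF abasic site, 5'-TAMRA and 3'-BHQ-2, 50 nM final. APE1 at 0.75 nM, preincubated 15 min RT with compound. Fluorescence increase from first to third read measured activity.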
# Numbers without * were called inactive; i = inactive; ? = inconclusive; . = no result shown; [ ] = dose if it differs, or a comment. Hits are enriched below; roughly 0.92% of the tested compounds scored in any of these assays. The call rests on the fitted dose curve; in most records, active means well fitted curve in the direction sought with a large enough effect; inconclusive means small, poorly fitted or top-dose-only effect, or another doubt; inactive means no such curve, though single readings can be large; an effect the other way counts as inactive or inconclusive. Unless noted, on the % scale 0 is the no-effect control and ±100 the full control effect; potency means the concentration at half of the fitted maximal effect.
SMILES,WRN inhibitor,RECQ1 helicase,BLM helicase inh,L3MBTL1 inh,APEX1 inh
O=C(CSc1ccc([N+](=O)[O-])cn1)Nc1ccc2[nH]c(=O)[nH]c2c1,5%,.,-9%,.,7%
O=C1/C(=C\c2ccco2)SC(=S)N1C1CCS(=O)(=O)C1 (stereo unspecified),-28%,?,-15%,?,20µM*
Cn1c(=O)c(Nc2ccc(O)cc2)c2c3c(cccc31)C(=O)c1ccccc1-2,?,1%,?,25µM*,8%
O=c1c2nc(Br)n([C@@H]3O[C@@H]4CO[P@@](O)(=S)O[C@H]4[C@H]3O)c2nc2[nH]c(-c3ccccc3)cn12,.,-1%,-6%,.,13µM*
COc1ccc(C2=NN(c3nc(-c4ccccc4)c(CC(=O)O)s3)C(c3ccco3)C2)cc1 (stereo unspecified),?,-17%,-29%,32µM*,-5%
Cc1ccc2c(c1)N(C(=O)CCC(=O)NCc1ccccc1Cl)CC(C)O2 (stereo unspecified),.,.,-6%,.,.
C=CCSc1nc(=O)n2ccccc2n1,10%[57.1 µM],-2%,-4%,.,-2%
c1cc(CN2CCCNCCNCCCNCC2)ccc1CN1CCCNCCNCCCNCC1,.,14%,?,.,14%
CCc1cc(-c2oncc2-c2ccc(OC)cc2)c(O)cc1OC,.,-16%,-21%,.,0%
Cc1ccc2c(=O)c3cccc(CC(=O)O)c3oc2c1C,.,-10%,-5%,.,4%
Nc1nc(-c2ccccc2)c(N=Nc2cccc3ccccc23)s1,-13%,35µM*,-15%,18µM*,?
CC[N+](CC)(CC)CCCCOc1ccc2c(c1)C(=O)c1cc(OCCCC[N+](CC)(CC)CC)ccc1-2,50µM*,-7%,?,1%,?
Cc1cccc(C)c1-n1c(SCC(=O)Nc2ccc(C(=O)O)cc2)nnc1-c1ccc([S+](=O)([O-])N2CCCC2)cc1,.,.,.,.,24%
O=C(c1cccs1)c1no[n+]([O-])c1C(=O)c1cccs1,28µM*,0%,-17%,-6%,-3%
O=C(O)c1ccnc2c(O)cccc12,.,.,.,13µM*,-10%
O=C(CSc1nnc(-c2ccco2)n1Cc1ccccc1)NCc1ccccc1,5%,-4%,6%,2%,-2%
S=c1[nH]nc(-c2ccc(Cl)cc2)n1/N=C/c1cccs1,-5%,1%,-7%,1%,14%
O=C(/C=C/c1ccc(/C=C/C(=O)Nc2ccc(C3=NCCN3)cc2)cc1)Nc1ccc(C2=NCCN2)cc1,.,-29%,?,.,32µM*
C#CCSc1nsc(SCC#C)c1C#N,50µM*,-8%,-15%,-11%,?
O=C(O)c1cccc(N2C(=O)c3ccc(C(=O)c4cccc([N+](=O)[O-])c4)cc3C2=O)c1,-7%,-3%,1%,.,19%
COCCn1cnnc1SCC(=O)Nc1sc2c(c1C#N)CCC2,?,.,.,-11%,10%
Cc1ccc(C(=O)CNc2cc(C)ccc2C)cc1,-4%,.,3%,-5%[2.29 µM],-4%
CCNC(=S)NNC(=O)c1ccccn1,-5%,0%,-6%,3.5µM*,4%
N#C/C(=C\c1cc(Cl)cc(Cl)c1)c1cccnc1,.,14%,.,.,2%
Cc1cccc2cc(C3CC(c4ccco4)=NN3S(=O)(=O)c3ccccc3)c(Cl)nc12 (stereo unspecified),-2%,28µM*,-6%,-14%,?
SMILES,WRN inhibitor,RECQ1 helicase,BLM helicase inh,L3MBTL1 inh,APEX1 inh
CC[C@H]1C(c2cccc(Cl)c2)=NN(c2ccccc2)[C@@H]1CO,.,-24%[81.1 µM],-20%[75.6 µM],.,?
COc1ccccc1-c1noc(CSc2nc3ccc(C)cc3[nH]2)n1,.,.,2%,.,.
CN1CCN(C(=O)c2cccc(-c3cc(O)c4ncccc4c3)c2)CC1,.,.,.,32µM*,17%
Nc1ccc(N)c(Cl)c1,.,22µM*,.,.,?
COCCN(C(=O)COC(=O)COc1ccc2c(c1)CCC2)c1c(N)n(Cc2ccccc2)c(=O)[nH]c1=O,-1%,.,.,9%,-7%
O=C(O)C(c1ccccc1)N1C(=O)/C(=C\c2ccc(-c3ccccc3Cl)o2)SC1=S (stereo unspecified),50µM*,.,?,.,?
CN(C)c1ccc(/C=C/C(=O)c2cc(Cl)ccc2O)cc1,50µM*,-7%,-24%,32µM*,-5%

# Compound activity deposited in PubChem BioAssay by National Center for Advancing Translational Sciences (NCATS).
